Results reported in the supplement of paper PMC10849652.
Targets with a hit are over-represented here; the source holds about 8,800 in all. About 0.5% of all pairs of compound and target were hits.

Tests used:
Experiment in all cases: log2 fold change, soluble protein after heating vs DMSO (PISA); higher = thermal stabilisation; K562 lysate, 10 uM; active = over 0.2 and 3.5 SD of the protein, either way, in both replicates (recomputed)
alvocidib = compound: CN1CC[C@H](c2c(O)cc(O)c3c(=O)cc(-c4ccccc4Cl)oc23)[C@H](O)C1 [alvocidib]
Outline: (§1)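 K562 pellets were dounce-homogenised in PBS pH 7.4 with 1 mM MgCl2, and the crude extract at 1 mg/mL protein was treated with 10 μM compound for 30 min. Aliquots were heated for 3 min across 48°C-58°C, pooled, and brought to 0.5% NP-40 at 4°C; soluble protein was the supernatant after 21,000xg for 90 min. Soluble protein was quantified by TMTpro 16plex LC-MS/MS with channel sums equalised, and reported as log2 fold change in thermal stability against DMSO controls, with values from duplicates.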

Tubastatin A = compound: CN1CCc2c(c3ccccc3n2Cc2ccc(C(=O)NO)cc2)C1 [Tubastatin A]
Outline: as §1

[1] = compound: CNC(=O)C1=CC=CC=C1NC2=NC(=NC=C2Cl)NC3=C(C=C(C=C3)N4CCOCC4)OC
Outline: as §1

defactinib = compound: CNC(=O)c1ccc(Nc2ncc(C(F)(F)F)c(NCc3nccnc3N(C)S(C)(=O)=O)n2)cc1 [defactinib]
Outline: as §1

[2] = compound: CNc1nc(-c2ccc3c(N)n[nH]c3c2)cc(N2C[C@@H](C(=O)NC3CCCCC3)CC[C@H]2C)n1
Outline: as §1

encorafenib = compound: COC(=O)N[C@@H](C)CNc1nccc(-c2cn(C(C)C)nc2-c2cc(Cl)cc(NS(C)(=O)=O)c2F)n1 [encorafenib]
Outline: as §1

[3] = compound: COC(=O)[C@H](CCSC)NC(=O)C1=C(C=C(C=C1)NC[C@H](CS)N)C2=CC=CC=C2
Outline: as §1

alisertib = compound: COc1cc(Nc2ncc3c(n2)-c2ccc(Cl)cc2C(c2c(F)cccc2OC)=NC3)ccc1C(=O)O [alisertib]
Outline: as §1

[4] = compound: COc1cc2nc(-c3cc(F)ccc3O)nc(N[C@@H]3CNC[C@H]3C(C)(C)O)c2cc1OC
Outline: as §1

gefitinib = compound: COc1cc2ncnc(Nc3ccc(F)c(Cl)c3)c2cc1OCCCN1CCOCC1 [gefitinib]
Outline: as §1

Measured: log2 fold change

BCR (UniProt P11274)
inactive: alvocidib -0.007 | Tubastatin A -0.181 | [1] 0.002 | defactinib -0.008 | [2] -0.005 | encorafenib 0.036 | [3] 0.085 | alisertib -0.008 | [4] -0.021 | gefitinib -0.024

CDC25C (UniProt P30307)
inactive: alvocidib 0.022 | Tubastatin A -0.09 | [1] 0.041 | defactinib 0.067 | [2] -0.073 | encorafenib 0.078 | [3] 0.14 | alisertib 0.054 | [4] 0.04 | gefitinib -0.069

C18orf32 (UniProt Q8TCD1)
inactive: alvocidib 0.049 | Tubastatin A 0.035 | [1] 0.084 | defactinib 0.144 | [2] 0 | encorafenib 0.168 | [3] -0.316 | alisertib 0.043 | [4] -0.019 | gefitinib -0.249

C19orf54 (UniProt Q5BKX5)
inactive: alvocidib -0.032 | Tubastatin A 0.004 | [1] 0.048 | defactinib -0.039 | [2] 0.023 | encorafenib 0.024 | [3] 0.151 | alisertib -0.099 | [4] 0.069 | gefitinib 0.08

CBFA2T3 (UniProt O75081)
inactive: alvocidib -0.039 | Tubastatin A -0.131 | [1] 0.028 | defactinib 0.004 | [2] 0.051 | encorafenib 0.056 | [3] 0.037 | alisertib 0.031 | [4] -0.042 | gefitinib 0.018

CCNK isoform 4 (UniProt O75909)
inactive: alvocidib -0.094 | Tubastatin A -0.004 | [1] 0.01 | defactinib -0.011 | [2] 0.009 | encorafenib 0.017 | [3] -0.035 | alisertib 0.071 | [4] 0 | gefitinib 0.046

CCDC22 (UniProt O60826)
inactive: alvocidib 0.024 | Tubastatin A -0.063 | [1] 0.012 | defactinib -0.03 | [2] 0.009 | encorafenib 0.031 | [3] -0.029 | alisertib 0.002 | [4] -0.009 | gefitinib 0.027

BOLA2 (UniProt Q9H3K6)
UniProt Q9H3K6, sequence (Q9H3K6 whole entry, looked up): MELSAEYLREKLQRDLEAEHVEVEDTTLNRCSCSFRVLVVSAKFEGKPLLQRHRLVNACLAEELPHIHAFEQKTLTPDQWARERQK
inactive: alvocidib 0.02 | Tubastatin A 0.015 | [1] -0.065 | defactinib 0.023 | [2] -0.052 | encorafenib 0.036 | [3] -0.057 | alisertib -0.006 | [4] 0.009 | gefitinib -0.03

ATXN2 (UniProt Q99700)
inactive: alvocidib 0.046 | Tubastatin A -0.047 | [1] 0.016 | defactinib -0.019 | [2] 0.001 | encorafenib 0.018 | [3] -0.003 | alisertib -0.032 | [4] 0.011 | gefitinib 0.006

ATAD1 (UniProt Q8NBU5)
inactive: alvocidib -0.047 | Tubastatin A -0.016 | [1] 0.045 | defactinib -0.054 | [2] 0.006 | encorafenib -0.049 | [3] -0.042 | alisertib -0.119 | [4] 0.039 | gefitinib 0.22

CAPN15 (UniProt O75808)
inactive: alvocidib -0.01 | Tubastatin A -0.043 | [1] 0.001 | defactinib -0.014 | [2] 0.19 | encorafenib -0.029 | [3] 0.03 | alisertib -0.03 | [4] 0.024 | gefitinib -0.024

CASP9 (UniProt P55211)
inactive: alvocidib -0.01 | Tubastatin A -0.043 | [1] -0.021 | defactinib 0.039 | [2] -0.014 | encorafenib 0.023 | [3] -0.077 | alisertib 0.014 | [4] 0.017 | gefitinib 0.052

CCPG1 isoform 5 (UniProt Q9ULG6)
inactive: alvocidib 0.029 | Tubastatin A 0.006 | [1] 0.028 | defactinib -0.03 | [2] -0.02 | encorafenib 0.049 | [3] -0.165 | alisertib -0.073 | gefitinib -0.061
active: [4] 0.303

CD80 (UniProt P33681)
UniProt P33681, sequence (P33681 whole entry, looked up): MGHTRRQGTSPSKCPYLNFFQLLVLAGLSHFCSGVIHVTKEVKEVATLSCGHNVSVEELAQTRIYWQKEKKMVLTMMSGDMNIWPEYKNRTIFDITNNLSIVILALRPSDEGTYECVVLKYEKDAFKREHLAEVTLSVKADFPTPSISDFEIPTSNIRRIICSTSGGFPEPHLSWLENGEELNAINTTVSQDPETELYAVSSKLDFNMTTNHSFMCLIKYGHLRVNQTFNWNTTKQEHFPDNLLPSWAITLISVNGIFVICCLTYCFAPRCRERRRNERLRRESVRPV
inactive: alvocidib 0.071 | Tubastatin A 0 | [1] 0.014 | defactinib -0.085 | [2] 0.11 | encorafenib 0.016 | [3] -0.082 | alisertib -0.345 | [4] -0.011 | gefitinib -0.001

CES2 isoform 4 (UniProt O00748)
UniProt O00748, sequence (O00748 whole entry, looked up): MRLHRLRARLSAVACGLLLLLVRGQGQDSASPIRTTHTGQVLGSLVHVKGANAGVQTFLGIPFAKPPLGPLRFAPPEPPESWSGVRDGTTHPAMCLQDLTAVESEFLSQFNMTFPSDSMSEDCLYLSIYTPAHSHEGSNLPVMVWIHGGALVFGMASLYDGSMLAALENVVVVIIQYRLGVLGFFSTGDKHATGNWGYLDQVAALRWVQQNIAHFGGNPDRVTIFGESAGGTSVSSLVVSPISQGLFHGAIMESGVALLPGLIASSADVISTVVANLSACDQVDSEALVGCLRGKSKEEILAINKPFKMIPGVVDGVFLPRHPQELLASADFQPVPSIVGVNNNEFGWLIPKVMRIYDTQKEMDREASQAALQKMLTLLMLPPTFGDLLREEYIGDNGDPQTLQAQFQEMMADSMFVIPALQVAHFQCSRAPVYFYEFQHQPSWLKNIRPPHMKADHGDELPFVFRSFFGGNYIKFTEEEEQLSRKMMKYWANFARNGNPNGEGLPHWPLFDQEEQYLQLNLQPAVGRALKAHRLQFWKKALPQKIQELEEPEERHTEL
inactive: alvocidib 0.021 | Tubastatin A -0.065 | [1] 0.09 | defactinib -0.111 | [2] 0.219 | encorafenib 0.075 | [3] 0.01 | alisertib -0.084 | [4] -0.002 | gefitinib -0.061

CARD9 (UniProt Q9H257)
inactive: alvocidib -0.011 | Tubastatin A -0.099 | [1] 0.043 | defactinib 0.05 | [2] 0.038 | encorafenib -0.06 | [3] 0.068 | alisertib -0.004 | [4] 0.009 | gefitinib -0.021

CDK9 isoform 2 (UniProt P50750)
UniProt P50750, sequence (P50750 whole entry, looked up): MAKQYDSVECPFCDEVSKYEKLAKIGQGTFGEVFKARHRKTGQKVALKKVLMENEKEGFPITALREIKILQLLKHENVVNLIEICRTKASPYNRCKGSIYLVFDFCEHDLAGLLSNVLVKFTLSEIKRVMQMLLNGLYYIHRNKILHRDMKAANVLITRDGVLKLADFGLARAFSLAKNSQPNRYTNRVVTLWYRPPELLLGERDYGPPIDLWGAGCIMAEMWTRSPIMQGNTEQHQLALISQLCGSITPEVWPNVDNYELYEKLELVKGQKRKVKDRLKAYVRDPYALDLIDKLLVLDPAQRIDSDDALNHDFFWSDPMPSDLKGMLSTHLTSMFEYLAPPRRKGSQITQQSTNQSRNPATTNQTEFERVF
inactive: Tubastatin A -0.042 | [1] 0.024 | [2] 0.016 | encorafenib -0.008 | [3] -0.033 | alisertib -0.003 | [4] 0.191 | gefitinib 0.008
active: alvocidib 0.578 | defactinib 0.392

CCDC47 (UniProt Q96A33)
UniProt Q96A33, sequence (Q96A33 whole entry, looked up): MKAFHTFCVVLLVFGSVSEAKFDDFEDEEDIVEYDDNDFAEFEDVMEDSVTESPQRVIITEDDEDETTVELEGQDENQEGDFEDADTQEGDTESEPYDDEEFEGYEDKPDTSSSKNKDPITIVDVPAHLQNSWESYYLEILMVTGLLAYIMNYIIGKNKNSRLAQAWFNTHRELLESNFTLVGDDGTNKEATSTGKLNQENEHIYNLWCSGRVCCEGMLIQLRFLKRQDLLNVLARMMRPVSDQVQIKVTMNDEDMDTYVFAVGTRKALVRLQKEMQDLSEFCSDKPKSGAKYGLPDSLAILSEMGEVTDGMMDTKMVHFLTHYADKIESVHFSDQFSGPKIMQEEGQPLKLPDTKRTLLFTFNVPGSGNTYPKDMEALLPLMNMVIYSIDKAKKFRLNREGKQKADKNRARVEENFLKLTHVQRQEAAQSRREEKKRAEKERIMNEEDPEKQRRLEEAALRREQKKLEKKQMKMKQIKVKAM
inactive: alvocidib 0.009 | Tubastatin A 0.016 | [1] -0.015 | defactinib 0.004 | [2] -0.028 | encorafenib -0.045 | [3] -0.037 | alisertib 0.037 | [4] -0.035 | gefitinib -0.011

CASC1 (UniProt Q6TDU7)
inactive: alvocidib -0.023 | Tubastatin A 0.317

BCORL1 isoform 3 (UniProt Q5H9F3)
inactive: alvocidib -0.328 | Tubastatin A -0.006 | [1] -0.064 | defactinib -0.213 | [2] 0.113 | encorafenib 0.022 | [3] 0.021

AURKA (UniProt O14965)
inactive: alvocidib -0.006 | Tubastatin A 0.03 | [1] 0.586 | defactinib 0.425 | [2] 0.094 | encorafenib -0.068 | [3] 0.002 | alisertib 0.436 | [4] -0.023 | gefitinib -0.101

CDAN1 (UniProt Q8IWY9)
inactive: alvocidib -0.034 | Tubastatin A -0.051 | [1] 0.049 | defactinib 0.039 | [2] 0.017 | encorafenib -0.018 | [3] 0.093 | alisertib 0.02 | [4] -0.022 | gefitinib -0.012

CALM2 (UniProt P0DP24)
inactive: alvocidib -0.063 | Tubastatin A 0.018 | [1] -0.059 | defactinib -0.016 | [2] 0.124 | encorafenib 0.03 | [3] -0.085 | alisertib 0.011 | [4] 0.026 | gefitinib -0.13

CHCHD2 (UniProt Q9Y6H1)
inactive: alvocidib -0.061 | Tubastatin A 0.031 | [1] -0.003 | defactinib -0.079 | [2] -0.024 | encorafenib -0.044 | [3] -0.126 | alisertib -0.051 | [4] -0.033 | gefitinib 0.28

CCNA2 (UniProt P20248)
UniProt P20248, sequence (P20248 whole entry, looked up): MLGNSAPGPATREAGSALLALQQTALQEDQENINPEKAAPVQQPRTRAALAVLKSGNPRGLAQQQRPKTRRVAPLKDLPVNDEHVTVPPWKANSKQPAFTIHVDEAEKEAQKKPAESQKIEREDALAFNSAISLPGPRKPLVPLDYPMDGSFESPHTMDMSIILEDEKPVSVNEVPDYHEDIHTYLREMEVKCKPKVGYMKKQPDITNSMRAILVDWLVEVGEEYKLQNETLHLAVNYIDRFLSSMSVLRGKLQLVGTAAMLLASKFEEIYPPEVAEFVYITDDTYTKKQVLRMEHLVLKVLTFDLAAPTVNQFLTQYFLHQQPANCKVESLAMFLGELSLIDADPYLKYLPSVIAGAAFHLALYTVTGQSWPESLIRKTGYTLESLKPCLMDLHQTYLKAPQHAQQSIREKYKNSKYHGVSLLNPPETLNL
inactive: alvocidib 0.044 | Tubastatin A 0.011 | [1] -0.002 | defactinib 0.037 | [2] -0.017 | encorafenib 0.005 | [3] -0.012 | alisertib -0.029 | [4] 0.176 | gefitinib 0.019

CCNY (UniProt Q8ND76)
inactive: alvocidib 0.001 | Tubastatin A -0.139 | [1] -0.015 | defactinib 0.011 | [2] 0.04 | encorafenib 0.023 | [3] -0.085 | alisertib 0.037 | [4] 0.008 | gefitinib -0.091

CELF1 isoform 4 (UniProt Q92879)
inactive: alvocidib 0 | Tubastatin A -0.167 | [1] 0.034 | defactinib 0.049 | [2] -0.059 | encorafenib 0.108 | [3] -0.031 | alisertib 0.048 | [4] -0.026 | gefitinib 0.056

BRAF (UniProt P15056)
UniProt P15056, sequence (P15056 whole entry, looked up): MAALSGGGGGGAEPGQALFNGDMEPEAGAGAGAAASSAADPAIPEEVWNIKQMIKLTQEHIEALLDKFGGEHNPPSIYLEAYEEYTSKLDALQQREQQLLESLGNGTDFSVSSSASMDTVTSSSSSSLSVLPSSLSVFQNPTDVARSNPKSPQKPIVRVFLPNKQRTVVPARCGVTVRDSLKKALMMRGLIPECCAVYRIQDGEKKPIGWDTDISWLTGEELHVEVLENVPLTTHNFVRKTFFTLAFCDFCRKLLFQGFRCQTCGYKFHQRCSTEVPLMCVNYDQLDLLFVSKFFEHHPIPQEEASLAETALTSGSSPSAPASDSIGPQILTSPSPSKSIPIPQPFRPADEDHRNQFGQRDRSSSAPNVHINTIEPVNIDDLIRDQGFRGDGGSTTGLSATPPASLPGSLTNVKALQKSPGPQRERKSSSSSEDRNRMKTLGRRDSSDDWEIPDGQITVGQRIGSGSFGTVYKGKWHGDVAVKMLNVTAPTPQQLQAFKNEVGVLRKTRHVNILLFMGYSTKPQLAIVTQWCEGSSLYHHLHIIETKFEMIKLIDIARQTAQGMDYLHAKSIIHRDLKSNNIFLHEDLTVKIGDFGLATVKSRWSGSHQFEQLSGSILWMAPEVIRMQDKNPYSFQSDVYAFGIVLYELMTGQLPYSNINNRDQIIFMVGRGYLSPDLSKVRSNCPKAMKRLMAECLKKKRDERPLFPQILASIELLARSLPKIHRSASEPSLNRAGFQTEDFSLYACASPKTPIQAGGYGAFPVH
active: encorafenib 0.984
inactive: alvocidib -0.019 | Tubastatin A -0.071 | [1] 0.016 | defactinib 0.067 | [2] -0.016 | [3] 0.043 | alisertib -0.021 | [4] -0.019 | gefitinib 0.045

CHD3 isoform 3 (UniProt Q12873)
UniProt Q12873, sequence (Q12873 whole entry, looked up): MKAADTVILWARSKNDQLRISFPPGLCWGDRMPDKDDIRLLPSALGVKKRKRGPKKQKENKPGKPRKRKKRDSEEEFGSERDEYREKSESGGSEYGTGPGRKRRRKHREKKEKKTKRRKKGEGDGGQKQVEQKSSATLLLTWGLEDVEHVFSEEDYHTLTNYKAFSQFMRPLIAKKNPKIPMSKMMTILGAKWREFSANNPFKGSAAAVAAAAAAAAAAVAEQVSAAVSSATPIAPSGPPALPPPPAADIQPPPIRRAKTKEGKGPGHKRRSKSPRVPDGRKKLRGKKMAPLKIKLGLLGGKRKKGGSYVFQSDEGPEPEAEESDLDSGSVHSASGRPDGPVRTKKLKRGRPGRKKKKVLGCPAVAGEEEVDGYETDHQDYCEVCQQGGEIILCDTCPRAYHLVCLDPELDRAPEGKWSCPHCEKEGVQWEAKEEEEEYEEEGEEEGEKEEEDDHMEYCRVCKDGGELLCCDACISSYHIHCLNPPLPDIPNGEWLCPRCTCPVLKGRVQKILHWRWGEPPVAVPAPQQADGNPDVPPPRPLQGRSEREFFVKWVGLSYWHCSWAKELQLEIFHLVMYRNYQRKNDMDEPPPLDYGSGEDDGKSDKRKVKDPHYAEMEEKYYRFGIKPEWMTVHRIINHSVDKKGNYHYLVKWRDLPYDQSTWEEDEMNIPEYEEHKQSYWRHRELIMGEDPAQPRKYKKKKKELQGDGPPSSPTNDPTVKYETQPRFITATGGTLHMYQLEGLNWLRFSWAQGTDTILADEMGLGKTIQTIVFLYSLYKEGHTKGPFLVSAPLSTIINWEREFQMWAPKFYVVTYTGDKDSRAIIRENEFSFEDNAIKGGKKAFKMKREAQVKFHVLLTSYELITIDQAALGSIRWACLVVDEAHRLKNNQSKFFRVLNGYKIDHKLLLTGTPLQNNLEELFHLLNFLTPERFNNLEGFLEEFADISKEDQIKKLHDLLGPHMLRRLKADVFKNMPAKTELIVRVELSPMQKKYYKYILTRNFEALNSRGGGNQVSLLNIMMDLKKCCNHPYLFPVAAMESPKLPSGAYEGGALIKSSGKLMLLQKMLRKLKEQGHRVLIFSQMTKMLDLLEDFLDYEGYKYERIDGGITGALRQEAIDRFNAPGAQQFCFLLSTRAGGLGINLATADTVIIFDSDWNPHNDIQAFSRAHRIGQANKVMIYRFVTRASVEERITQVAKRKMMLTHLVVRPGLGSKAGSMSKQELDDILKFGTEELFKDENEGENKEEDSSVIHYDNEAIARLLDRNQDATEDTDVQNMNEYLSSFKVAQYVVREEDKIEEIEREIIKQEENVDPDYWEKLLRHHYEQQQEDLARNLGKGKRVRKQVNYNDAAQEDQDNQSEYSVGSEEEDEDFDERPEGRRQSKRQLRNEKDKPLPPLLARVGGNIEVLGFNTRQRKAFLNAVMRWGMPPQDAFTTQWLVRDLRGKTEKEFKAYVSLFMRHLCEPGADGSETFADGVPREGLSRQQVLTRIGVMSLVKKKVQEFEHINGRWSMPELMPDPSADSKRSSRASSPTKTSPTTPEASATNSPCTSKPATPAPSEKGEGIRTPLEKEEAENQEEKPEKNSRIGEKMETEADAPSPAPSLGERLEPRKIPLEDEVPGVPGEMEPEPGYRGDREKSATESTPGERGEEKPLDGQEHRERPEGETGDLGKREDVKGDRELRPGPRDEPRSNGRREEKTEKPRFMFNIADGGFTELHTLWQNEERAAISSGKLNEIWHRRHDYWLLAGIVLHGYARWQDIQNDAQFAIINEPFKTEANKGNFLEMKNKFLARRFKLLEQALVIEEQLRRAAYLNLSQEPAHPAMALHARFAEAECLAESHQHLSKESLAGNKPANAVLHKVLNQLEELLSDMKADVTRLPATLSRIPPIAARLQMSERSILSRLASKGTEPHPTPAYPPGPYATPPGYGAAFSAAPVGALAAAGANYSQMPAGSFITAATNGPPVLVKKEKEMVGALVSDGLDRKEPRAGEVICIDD
inactive: alvocidib 0.003 | Tubastatin A -0.074 | [1] 0.015 | defactinib 0.006 | [2] 0.02 | encorafenib 0.029 | [3] 0.085 | alisertib 0.047 | [4] 0.01 | gefitinib -0.014

BNIP1 (UniProt Q12981)
inactive: alvocidib 0.231 | Tubastatin A -0.045 | [1] 0.055 | defactinib 0 | [2] -0.014 | encorafenib 0.095 | [3] -0.037 | alisertib 0.004 | [4] 0.004 | gefitinib -0.018

BCAR1 isoform 6 (UniProt P56945)
inactive: alvocidib 0.074 | Tubastatin A -0.009 | [1] 0.009 | defactinib -0.032 | [2] 0.012 | encorafenib 0.018 | [3] 0.014 | alisertib 0.009 | [4] 0.08 | gefitinib 0.065
